biological target: NKX3-2 (Homo sapiens, UniProt P78367 192-278, P234S); experiment: PBM; 200 nM protein, PBS; conditions: dsDNA, one strand shown
Sequence (P78367 192-278 P234S): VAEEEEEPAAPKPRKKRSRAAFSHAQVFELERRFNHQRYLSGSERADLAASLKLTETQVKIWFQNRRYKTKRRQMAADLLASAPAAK

Q: With GGCGCGCA as the sequence, how does the binding signal read?
A: Its binding signal is 10.6 upbm affinity estimate (log intensity, higher = more binding, comparable within an allelic series).

Q: Which binding signal does the source give for ATATGAGG here?
A: The binding signal was 11.6 upbm affinity estimate (log intensity, higher = more binding, comparable within an allelic series).

Q: CGGTTACC was tested. Which binding signal did it give?
A: Its binding signal is 10.6 upbm affinity estimate (log intensity, higher = more binding, comparable within an allelic series).

Q: How did the binding signal turn out when GAGTACAC was run?
A: Its binding signal is 12.1 upbm affinity estimate (log intensity, higher = more binding, comparable within an allelic series).

Q: ACCACTTC was tested. Which binding signal did it give?
A: The binding signal was 12.8 upbm affinity estimate (log intensity, higher = more binding, comparable within an allelic series).

biological target: CRX (Homo sapiens, UniProt O43186 26-111, R41L); experiment: PBM; 200 nM protein, PBS; conditions: dsDNA, one strand shown
Sequence (O43186 26-111 R41L): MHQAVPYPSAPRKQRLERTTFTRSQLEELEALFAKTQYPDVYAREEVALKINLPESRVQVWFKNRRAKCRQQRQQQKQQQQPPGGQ

Q: How did the binding signal turn out when AGTATTAA was run?
A: The binding signal was 11 upbm affinity estimate (log intensity, higher = more binding, comparable within an allelic series).

Q: How did the binding signal turn out when ACTAAGAC was run?
A: Its binding signal is 10.1 upbm affinity estimate (log intensity, higher = more binding, comparable within an allelic series).

Q: Which binding signal does the source give for GTATTAGA here?
A: Its binding signal is 10.7 upbm affinity estimate (log intensity, higher = more binding, comparable within an allelic series).

Q: ATAAGCCG was tested. Which binding signal did it give?
A: Its binding signal is 12.3 upbm affinity estimate (log intensity, higher = more binding, comparable within an allelic series).

Q: Which binding signal does the source give for CCTAAGCC here?
A: The binding signal was 11.2 upbm affinity estimate (log intensity, higher = more binding, comparable within an allelic series).

Q: CTAATACC was tested. Which binding signal did it give?
A: Its binding signal is 11.2 upbm affinity estimate (log intensity, higher = more binding, comparable within an allelic series).

Q: For GCTAAGAC, which binding signal is on record?
A: The binding signal was 10.2 upbm affinity estimate (log intensity, higher = more binding, comparable within an allelic series).

Q: How did the binding signal turn out when TAAGACGA was run?
A: The binding signal was 10.2 upbm affinity estimate (log intensity, higher = more binding, comparable within an allelic series).

Q: For CCGCTTAA, which binding signal is on record?
A: The binding signal was 10.9 upbm affinity estimate (log intensity, higher = more binding, comparable within an allelic series).

Q: Which binding signal does the source give for ATTAAGCG here?
A: The binding signal was 10.8 upbm affinity estimate (log intensity, higher = more binding, comparable within an allelic series).

Q: For ACTAATAC, which binding signal is on record?
A: The binding signal was 10.7 upbm affinity estimate (log intensity, higher = more binding, comparable within an allelic series).

Q: For GAGATTAC, which binding signal is on record?
A: The binding signal was 12.3 upbm affinity estimate (log intensity, higher = more binding, comparable within an allelic series).

Q: Which binding signal does the source give for AGGCTTAG here?
A: The binding signal was 11.6 upbm affinity estimate (log intensity, higher = more binding, comparable within an allelic series).

Q: Which binding signal does the source give for CTTTATCC here?
A: The binding signal was 10.7 upbm affinity estimate (log intensity, higher = more binding, comparable within an allelic series).

Q: With ATCTTAAG as the sequence, how does the binding signal read?
A: Its binding signal is 10.8 upbm affinity estimate (log intensity, higher = more binding, comparable within an allelic series).

Q: Which binding signal does the source give for ACGCTTAA here?
A: The binding signal was 10.3 upbm affinity estimate (log intensity, higher = more binding, comparable within an allelic series).

Q: With GTCTTAAC as the sequence, how does the binding signal read?
A: The binding signal was 10.3 upbm affinity estimate (log intensity, higher = more binding, comparable within an allelic series).

Q: CTTAATAC was tested. Which binding signal did it give?
A: Its binding signal is 11.3 upbm affinity estimate (log intensity, higher = more binding, comparable within an allelic series).

Q: For GCTTAAGA, which binding signal is on record?
A: Its binding signal is 11.1 upbm affinity estimate (log intensity, higher = more binding, comparable within an allelic series).

Q: How did the binding signal turn out when AGCTTAAG was run?
A: The binding signal was 11.6 upbm affinity estimate (log intensity, higher = more binding, comparable within an allelic series).

Q: For ATTAAGAC, which binding signal is on record?
A: The binding signal was 11 upbm affinity estimate (log intensity, higher = more binding, comparable within an allelic series).

Q: How did the binding signal turn out when CTTAATGC was run?
A: Its binding signal is 11 upbm affinity estimate (log intensity, higher = more binding, comparable within an allelic series).

Q: For CGCATTAG, which binding signal is on record?
A: Its binding signal is 10.4 upbm affinity estimate (log intensity, higher = more binding, comparable within an allelic series).

Q: With GCATTAGC as the sequence, how does the binding signal read?
A: The binding signal was 10.5 upbm affinity estimate (log intensity, higher = more binding, comparable within an allelic series).

Q: With CTAAGCTC as the sequence, how does the binding signal read?
A: Its binding signal is 11.1 upbm affinity estimate (log intensity, higher = more binding, comparable within an allelic series).

Q: For GGTGTTAA, which binding signal is on record?
A: The binding signal was 10.2 upbm affinity estimate (log intensity, higher = more binding, comparable within an allelic series).

Q: How did the binding signal turn out when ATAATCTA was run?
A: Its binding signal is 12.4 upbm affinity estimate (log intensity, higher = more binding, comparable within an allelic series).

Q: CTAAGCCA was tested. Which binding signal did it give?
A: Its binding signal is 10.7 upbm affinity estimate (log intensity, higher = more binding, comparable within an allelic series).

Q: For CTTAAGAC, which binding signal is on record?
A: The binding signal was 10.7 upbm affinity estimate (log intensity, higher = more binding, comparable within an allelic series).

Q: With CGGCTTAG as the sequence, how does the binding signal read?
A: Its binding signal is 11.9 upbm affinity estimate (log intensity, higher = more binding, comparable within an allelic series).

Q: With CCTAATAC as the sequence, how does the binding signal read?
A: Its binding signal is 10.6 upbm affinity estimate (log intensity, higher = more binding, comparable within an allelic series).

Q: Which binding signal does the source give for AGCATTAA here?
A: Its binding signal is 10.9 upbm affinity estimate (log intensity, higher = more binding, comparable within an allelic series).

Q: Which binding signal does the source give for CGTCTTAA here?
A: Its binding signal is 10.7 upbm affinity estimate (log intensity, higher = more binding, comparable within an allelic series).

Q: How did the binding signal turn out when ACTAAGCT was run?
A: The binding signal was 11.4 upbm affinity estimate (log intensity, higher = more binding, comparable within an allelic series).

Q: CTAATGCC was tested. Which binding signal did it give?
A: The binding signal was 10.1 upbm affinity estimate (log intensity, higher = more binding, comparable within an allelic series).
